Assay outcomes (PubChem BioAssay)
TGFb SMAD3 inh – TGF-b pathway inhibition | HepG2 CAGA-GFP TGF-b/SMAD3 reporter, GFP fluorescence, 18 h; TGF-beta stimulated, 500 pg/mL final | Potency, µM (titrated, usually from 46.1 µM), inactives show at the top dose activity, negative = inhibition, hits mostly inhibitors | 410,000 compounds, 1.2% hits; also: % is scaled to controls: 0 for no effect and ±100 for the full control effect; nearly all actives have a fitted effect of over 65% in size
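First, reporter cells (HEPG2 CAGA-GFP) rested 2 h at 37 degrees C. Next, compounds were pinned in and TGF-beta added to 500 pg/mL final. After 18 h, GFP was imaged per cell and summed per well.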
HepG2 tox – HepG2 cytotoxicity, counter-screen for TGF-b inhibitors | 410,000 compounds, 0.76% hits | HepG2 CAGA-GFP viability, ATP luminescence, 18 h | Potency, µM (series often up to 46.1 µM), without a hit: at the highest dose activity change, negative = cytotoxicity, actives largely listed as cytotoxic
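HepG2 CAGA-GFP cells (1000/well, DMEM with 1% FBS) received compound, then TGF-beta at 500 pg/mL final, and were incubated 18 hours at 37 degrees C. Viability was read by CellTiter-Glo luminescence. Media-only wells were set as complete cell-killing and DMSO as no toxicity.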
S2 tox – reduces viability in counter-screen for ATXN expression inhibitors; S2 cells (HEK-293 line with an ATXN2-luciferase reporter) viability, CellTiter-Fluor protease fluorescence, 24 h; Potency, µM (titrated, usually from 56.7 µM), actives largely listed as cytotoxic; 400,000 compounds, 0.49% hits; AID 651635; also: nearly all actives have a fitted effect of over 40% in size
ATXN2 expr inh – reduces ATXN2 reporter expression in HEK-293 cells; Potency, µM (series often up to 57 µM), for the others: top-dose activity change, negative = inhibition, actives largely listed as inhibitors; HEK-293 ATXN2-luciferase reporter, luminescence, 24 h; 360,000 compounds, 0.72% hits; also: % is scaled to controls: 0 for no effect and ±100 for the full control effect; nearly all actives have a fitted effect of over 55% in size
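ATXN2-luciferase reporter cells (luciferase flanked by upstream and downstream ATXN2 gene portions) were treated 24 h at 37 °C with compounds at up to 57 uM. SteadyGlo luminescence gave expression; GF-AFC fluorescence gave viability.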
The depositor's hits bear a star; i = inactive; ? = inconclusive; . = no result given; ! = repeats disagree. A selection: hits, their analogues and other compounds. The true share with any hit is near 2.3%. Calls follow the shape of the dose curve; as a rule, active = well fitted curve in the direction sought with a large enough effect; inconclusive = small, poorly fitted or top-dose-only effect, or another doubt; inactive = no such curve, though single readings can be large; an effect the other way counts as inactive or inconclusive. Potency is read from the fitted curve at half-maximal effect.

SMILES	TGFb SMAD3 inh	HepG2 tox	S2 tox	ATXN2 expr inh
Cc1ccccc1OCC(=O)N/N=C/c1ccc([N+](=O)[O-])o1	17.8µM*	-91.1%	?	.
CC(C)[C@H](NC(N)=O)C(=O)Nc1cccc([N+](=O)[O-])c1	0.631µM*	14.0%	i	11.3%
Cc1cccc(C)c1OCc1cc(=O)n2c(-c3ccccc3)csc2n1	10µM*	-32.7%	i	-8.9%
CCCCCCCCCCCCCCCCn1cc[n+](C)c1	11.2µM*	-102.6%	20µM*	14.1µM*!
Cc1ccc(NS(=O)(=O)c2ccc(-c3cnc(C4CC4)o3)cc2)cc1	?	-14.3%	?	.
Cn1c(-c2ccccc2)c(C(=O)CCl)c2ccccc21	?	-55.4%	7.52µM*	?
CCOc1cc(CNc2ccc(O)cc2)ccc1OCc1ccc(Cl)cc1	12.6µM*	-101.7%	?	-7.8%
CN(C)CCCN1c2ccccc2Sc2ccc(Cl)cc21	?	17.8µM*!	i	20µM*!
c1ccc(CNc2c(-c3cccc(SC4CCCCC4)c3)nc3ccccn23)cc1	?	-60.6%	?	-1.2%
Cc1onc(-c2ccccc2)c1C(=O)NNC(=S)NC(=O)c1ccc(Cl)cc1Cl	?	12.6µM*	i	-17.1%
CCN1CCCC1CNC(=O)c1ccc2c(c1)NC(=O)/C(=C\c1ccc(C)cc1)S2 (stereo not drawn)	?	15.8µM*	.	.
CN(Cc1cnc2nc(N)nc(N)c2n1)c1ccc(C(=O)NC(CCC(=O)O)C(=O)O)cc1C(F)(F)F (stereo not drawn)	-24.6%	-62.6%	i	?
O=C(N/N=C/c1ccccc1Cl)c1n[nH]c2c1CCCC2	4.5%	-32.6%	i	.
COc1ccccc1C1c2[nH]c3ccccc3c2C[C@H]2C(=O)N(C3CCN(Cc4ccccc4)CC3)CC(=O)N12 (stereo partly drawn)	11.2µM*	-43.3%	?	-24.4%
CC1CCCN(CCCNC(=O)c2ccc3c(c2)N(Cc2ccccc2F)C(=O)c2ccccc2S3(=O)=O)C1 (stereo not drawn)	?	11.2µM*!	?	?
C[C@@H]1[C@H](c2ccccc2)OCCS(=O)(=O)N1Cc1ccc(F)cc1	-17.3%	2.2%	.	.
O=C(CSc1nnnn1-c1ccccc1)Nc1ncc(Cc2ccccc2Cl)s1	3.7%	-0.9%	i	.
CSc1ccccc1NC(=O)CCS(=O)(=O)c1nc(-c2ccc3c(c2)OCO3)cc(C(F)(F)F)n1	15.8µM*	-83.4%	.	.
COc1ccc(C(C(=O)NC2CCCCC2)N(C(=O)CCl)c2ccc(C)cc2)cc1 (stereo not drawn)	?	-39.5%	.	?
Cc1ccc(CN2CCN(Cc3nc(C(C)C)cs3)CC2CCO)cc1 (stereo not drawn)	-22.1%	0.3%	i	.
N#C/C(=N\Nc1cccc(C(F)(F)F)c1)C(=O)c1csc(-c2cccnc2)n1	?	-26.3%	25.1µM*	?
Cc1ccc(OCCn2cc(C=O)c3ccccc32)cc1	11.2µM*	-14.0%	i	?
CN(C)CCNC(=O)/C(=C/c1ccc(-c2ccc(Cl)cc2Cl)o1)NC(=O)c1ccccc1	?	-104.8%	?	-25.2%
COc1ccc(S(=O)(=O)N(C)CC(=O)NC2CC2)cc1	8.0%	17.8µM*	i	3.9%
O=C(c1nc2ncccn2n1)N1CCOc2ccc(C(O)C(c3ccccc3)c3ccccc3)cc2C1 (stereo not drawn)	.	.	i	.
SMILES	TGFb SMAD3 inh	HepG2 tox	S2 tox	ATXN2 expr inh
COc1ccc(OC)c2c1C(=O)c1ccccc1C2=O	42.9%	-1.4%	i	0.6%
COCC(=O)Nc1cc(C(=O)N[C@H]2CCCCNC2=O)c2c(c1)nc(-c1ccncc1)n2C	.	.	i	.
CCCCNC(=O)[C@@H]1CC=C[C@@H]2CCN(Cc3ccccc3)C(=O)[C@@H]21	-3.6%	-4.2%	.	.
CCCCCC(=O)N1C[C@@H](O)[C@H](n2cc(-c3ccc(F)cc3)nn2)C[C@@H]1c1ccc(C)cc1	17.8µM*	-30.7%	?	0.0%
CC(=O)Nc1cc(C(=O)N2CC3(C)CC2CC(C)(C)C3)cc2ncn(CCc3ccccn3)c12 (stereo not drawn)	.	.	i	.
COc1ccc(N/C=C2\CCc3ccccc3C2=O)cc1	-29.7%	11.2µM*	i	-55.4%
CC(=O)Nc1ccc(NC(=O)c2cc3c(=O)n(Cc4cccnc4)ccc3nc2C)cc1	-2.2%	17.8µM*	i	12.6%
O=C1C2C3C=CC(C3)C2C(=O)N1/N=C/c1cn(Cc2ccc(F)cc2)c2ccccc12 (stereo not drawn)	?	0.891µM*	i	?
COc1ccc(C(=O)/C=C/Sc2nc3ccccc3o2)cc1	10µM*	17.8µM*	.	?
COc1ccc(CCNC(=O)/C=C\c2ccccc2)cc1OC	6.8%	9.6%	i	2.2%
CC(C)C[C@H]1CN([C@@H](CC(C)C)CN2CCCC2CN2C(=S)NC[C@@H]2Cc2ccc(O)cc2)C(=S)N1CC1CCCCC1 (stereo partly drawn)	?	-28.2%	i	-3.1%
COc1cccc(/C=N/NC(=S)NCCc2ccccc2)c1	25.1µM*	-11.5%	i	-16.8%
O=C(COC(=O)/C=C/c1ccc(C(F)(F)F)cc1)Nc1ccc2[nH]c(=O)[nH]c2c1	-4.2%	3.55µM*	i	2.8%
CCOC(=O)c1ccc(N2C(=O)c3n[nH]c(C)c3C2c2cccc(Br)c2)cc1 (stereo not drawn)	?	-104.2%	.	.
CCCCn1c(N)c(N(CCC(C)C)C(=O)c2ccc(-c3ccc([N+](=O)[O-])cc3)o2)c(=O)[nH]c1=O	0.6%	5.8%	.	14.1µM*
O=C(Nc1ccncc1)Nc1cccc(C(F)(F)F)c1	-14.1%	-23.1%	i	-20.1%
COc1cc(CNCc2cc3ccc(F)cc3nc2N2CCOCC2)cc(OC)c1OC	.	.	i	.
O=S(=O)(c1ccc(Cl)c(Cl)c1)c1snnc1-c1ccccc1	?	15.8µM*	12.6µM*	28.2µM*
CCc1ccc(OCCn2c(C3CC(=O)N(Cc4ccc(F)cc4)C3)nc3ccccc32)cc1 (stereo not drawn)	?	-111.0%	.	?
CC(C)(C)c1ccc2c(c1)OC(C(=O)N/N=C\c1ccncc1)CO2 (stereo not drawn)	-12.1%	20µM*	.	-19.4%
Cc1cc[n+](C2=C([O-])c3ccccc3C(=O)/C2=N\S(=O)(=O)c2cccs2)cc1C	-24.9%	-12.0%	i	-31.0%
CC(C)C[C@H](NC(=O)c1[nH]cnc1C(=O)N[C@H](C)c1ccccc1)C(=O)OC(C)(C)C	?	15.8µM*	.	?
Cc1ccccc1-n1c(C)nnc1SC(C)C(=O)NCc1ccco1 (stereo not drawn)	20.4%	4.0%	.	.
COc1ccc(CN2CC[C@H]3C=CC[C@@H](C(=O)Nc4nccs4)[C@H]3C2=O)cc1OC	21.2%	47.0%	.	.
CC(O)CNCCOc1ccccc1OCc1ccccc1 (stereo not drawn)	-3.2%	-33.7%	i	?
OC(c1ccc2c(c1)CN(Cc1cccc3nccnc13)CCO2)C1CCCCC1 (stereo not drawn)	.	.	i	.
C#CCOCCOCCOCCNc1nc(N2CCN(C(=O)CCCCCCCCCCNC(=O)[C@H](CCCCN)n3cc(CCO)nn3)CC2)nc(N2CCN(C(=O)CCCCCCCCCCNC(=O)[C@H](CCCN=C(N)N)n3cc(C[C@@H](C)CC)nn3)CC2)n1	?	-109.1%	17.8µM*	20µM*
CCC1CN(CCC(=O)N2CCCN(C(=O)c3ccco3)CC2)Cc2cc(OC)ccc2O1 (stereo not drawn)	.	.	i	.
O=C(NC(c1ccccc1)c1cnccn1)C1CCN(CCOc2ccc(Cl)cc2Cl)CC1 (stereo not drawn)	?	-95.8%	12.6µM*	?
CC(=O)c1ccc(O)c(C(N)=O)c1	.	.	i	3.2%
